Results filed as inconclusive are left out. Where a call stands in place of a potency, no number is given. The source made the active and inactive calls. Calls follow the shape of the dose curve; as a rule, active = well fitted inhibition curve with a large enough effect; inconclusive = small, poorly fitted or top-dose-only effect; inactive = no such curve, though single readings can be large or run the other way.
The compounds below were run on Zika virus NS2B-NS3 protease (linked construct) (assay: Primary screen NINDS Rhodamine qHTS for Zika virus inhibitors (AID 1347160; also: nearly all actives have a fitted effect of over 55% in size)). Settings: purified NS2B-NS3 protease, Rhodamine110 substrate fluorescence; series mostly up to 57.1 µM.
How it was run: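 Rhodamine110-peptide cleavage (1.5 µM substrate) by 25 nM linked NS2B-NS3 enzyme at pH 8.0 (Tris, Tween 20), after 15 min RT preincubation with compounds; 15-min fluorescence change normalized to controls and Hill-fitted.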
For `Cc1cc(C)c2c(N)c(C(=O)NCc3ccc(Cl)cc3)sc2n1`, the Potency was “inactive”. In the case of `CC1CCC2(OC1)OC1CC3C4CC=C5CC(O)CC(O[C@@H]6OC[C@@H](O)[C@H](O)[C@H]6O)C5(C)C4CCC3(C)C1(O)C2C` (stereo partly drawn), the Potency is reported as “inactive”. In the case of `CN1CCc2nc(C(=O)N[C@@H]3C[C@@H](C(=O)N(C)C)CC[C@@H]3NC(=O)C(=O)Nc3ccc(Cl)cn3)sc2C1`, the Potency is reported as “inactive”. For `C=C[C@H]1CN2CC[C@H]1C[C@@H]2C(O)c1ccnc2ccc(OC)cc12` (stereo partly drawn), the Potency was “inactive”. With `CC(C)(O)CC(CO)NC(=O)CC(O)CC(=O)Cc1ccccc1` (stereo not drawn) the Potency was “inactive”. With `CC1(C)CC2C(O)c3cocc3CC(C)(O)C2C1` (stereo not drawn) the Potency was “inactive”. For `CC(O)CCC1C(CO[C@@H]2O[C@H](CO)[C@@H](O)[C@H](O)[C@H]2O)CC(O)CC1(C)C` (stereo partly drawn), the Potency was “inactive”. With `C=CC(=O)Nc1cccc(Nc2nc(Nc3ccc(N4CCN(C(C)=O)CC4)cc3OC)ncc2C(F)(F)F)c1` the Potency was “inactive”. `Cn1c(=O)n(-c2ccc(C(C)(C)C#N)cc2)c2c3cc(C#Cc4cccnc4)ccc3ncc21` was tested, and the Potency was “inactive”. In the case of `CC1C(=O)CC2C3CCC(C(=O)O)C12CC3(C)CO` (stereo not drawn), the Potency is reported as “inactive”. For `O=C(CSc1nc2c(c(=O)n1-c1ccccc1)SCC2)Nc1ccc(-c2ccccc2)cn1`, the Potency was “inactive”. `Cc1ccc(NC(=O)C(=O)NC2CC(C)(C)NC(C)(C)C2)cc1` was tested, and the Potency was “inactive”. With `COC(=O)[C@@]1(c2ccc(C)cc2)C[C@H]1CN1CCC(O)(c2ccccc2)CC1` the Potency was “inactive”. With `O=S(=O)(NCC1CC1)c1ccc(Nc2nccc(N3CCCc4cc(O)ccc43)n2)cc1` the Potency was “inactive”. For `O=C(/C=C/c1cccc(S(=O)(=O)Nc2ccccc2)c1)NO`, the Potency was “inactive”. For `C/C=C1\[C@H](OC2OC(COC3OC(CO)C(O)C(O)C3O)C(O)C(O)C2O)OC=C(C(=O)OC)[C@H]1CC(=O)OCCc1ccc(O)cc1` (stereo partly drawn), the Potency was “inactive”. In the case of `COC(=O)C12C(=O)C(C)=C(O)C1(C)C(C)=CC1C3(CO)CCC(O)C(C)(C)C3CCC12C` (stereo not drawn), the Potency is reported as “inactive”. `COc1c/c(=C2\C=c3ccccc3=N2)[nH]/c1=C\c1[nH]c(C)cc1C` was tested, and the Potency was “inactive”. In the case of `CC(C)C(CO)Nc1nc(Nc2cc(N)cc(Cl)c2)c2ncn(C(C)C)c2n1` (stereo not drawn), the Potency is reported as “inactive”. With `C=C[C@@](C)(O)CC/C=C(\C)C(=O)O[C@@H]1[C@@H]2O[C@]2(C)[C@H]2[C@H](O[C@@H]3O[C@H](CO)[C@@H](O)[C@H](O)[C@H]3O)OC=C[C@@]12O` the Potency was “inactive”. For `C[C@H](C(=O)NC1CCCC1)N(C(=O)Cn1nnc(-c2ccc3c(c2)OCO3)n1)C1CCCCC1`, the Potency was “inactive”. With `CC(O)/C=C/C1(O)C2(C)COC1(C)CC(O)C2` (stereo not drawn) the Potency was “inactive”. With `c1cn2cc(-c3ccc4cn[nH]c4c3)nc(Nc3ccc(N4CCOCC4)cc3)c2n1` the Potency was “inactive”. With `CC(C)=CCC[C@](C)(O[C@@H]1O[C@H](CO[C@@H]2O[C@H](CO)[C@@H](O)[C@H](O)[C@H]2O)[C@@H](O)[C@H](O)[C@H]1O)C1CC[C@]2(C)[C@@H]1[C@H](O)CC1[C@@]3(C)CC[C@H](O[C@@H]4O[C@H](CO)[C@@H](O)[C@H](O)[C@H]4O[C@@H]4O[C@H](CO)[C@@H](O)[C@H](O)[C@H]4O)C(C)(C)[C@@H]3CC[C@]12C` (stereo partly drawn) the Potency was “inactive”. For `COC1CC(O[C@H]2CC[C@@]3(C)C(=CC[C@]4(O)C3[C@H](OC(C)=O)[C@@H](OC(=O)c3ccccc3)[C@]3(C)[C@@H](C(C)=O)CC[C@@]34O)C2)OC(C)C1OC1CC(OC)C(OC2CC(OC)C(OC3OC(C)C(OC4OC(CO)C(O)C(O)C4O)C(OC)C3O)C(C)O2)C(C)O1` (stereo partly drawn), the activity change, negative = inhibition was -1.64% [at 10.7 µM] (inactive). With `O=C1NC2CCc3nc4ccccc4c(=O)n3C2=Nc2ccccc21` (stereo not drawn) the Potency was “inactive”. With `CC1(C)CC2C=C(C(=O)O)C3COC(=O)C(O)(CO)C23C1` (stereo not drawn) the Potency was “inactive”. For `CCN(CC)Cc1ccc(C(=O)N(CCc2ccccc2OC)[C@@H]2CCNC2)cc1`, the Potency was “inactive”.

— PubChem BioAssay (NCATS)
